Measured values from ChEMBL document CHEMBL2218924, “A broad activity screen in support of a chemogenomic map for kinase signalling research and drug discovery” (Biochem J, 2013).

target: Ribosomal protein S6 kinase alpha-1 (Homo sapiens) (UniProt Q15418); details: at 10 µM
Sequence (Q15418 whole entry): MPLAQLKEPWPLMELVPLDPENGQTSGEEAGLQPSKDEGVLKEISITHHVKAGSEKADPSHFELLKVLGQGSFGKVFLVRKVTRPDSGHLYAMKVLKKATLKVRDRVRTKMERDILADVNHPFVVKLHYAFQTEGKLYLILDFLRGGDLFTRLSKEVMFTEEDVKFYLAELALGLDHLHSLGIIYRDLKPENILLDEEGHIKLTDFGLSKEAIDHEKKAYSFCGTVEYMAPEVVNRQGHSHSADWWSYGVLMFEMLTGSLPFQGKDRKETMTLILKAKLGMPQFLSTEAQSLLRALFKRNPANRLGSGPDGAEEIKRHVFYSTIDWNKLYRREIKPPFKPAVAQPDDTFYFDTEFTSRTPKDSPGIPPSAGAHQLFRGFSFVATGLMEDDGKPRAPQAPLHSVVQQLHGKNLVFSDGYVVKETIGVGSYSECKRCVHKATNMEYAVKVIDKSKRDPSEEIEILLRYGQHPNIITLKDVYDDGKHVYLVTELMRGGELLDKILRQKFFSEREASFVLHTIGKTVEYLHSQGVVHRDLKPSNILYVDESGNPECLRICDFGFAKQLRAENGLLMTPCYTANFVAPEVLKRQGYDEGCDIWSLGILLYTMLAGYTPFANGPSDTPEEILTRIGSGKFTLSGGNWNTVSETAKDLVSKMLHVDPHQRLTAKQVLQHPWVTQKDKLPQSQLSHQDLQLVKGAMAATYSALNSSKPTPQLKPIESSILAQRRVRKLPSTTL

SMILES	residual activity [%]
Oc1c2ccccc2c2c3c(cccc13)N=N2	64
Nc1nc(Nc2ccc(S(N)(=O)=O)cc2)nn1C(=S)Nc1c(F)cccc1F	3
O=C1Nc2ccc(Br)cc2/C1=C\c1cc2c([nH]1)CCCC2	81
Cc1nc(-c2ccccc2)c(-c2ccncc2)o1	97
COc1cc2ncnc(Nc3ccc(O)c(Br)c3)c2cc1OC	45
Nc1cccc(-c2cc3c(Oc4cccc(O)c4)ncnc3[nH]2)c1	68
CCOc1cc2ncnc(Nc3cccc(Br)c3)c2cc1OCC	72
CO[C@H]1C[C@@H]2CC[C@@H](C)[C@@](O)(O2)C(=O)C(=O)N2CCCC[C@H]2C(=O)O[C@H]([C@H](C)C[C@@H]2CC[C@@H](O)[C@H](OC)C2)CC(=O)[C@H](C)/C=C(\C)[C@@H](O)[C@@H](OC)C(=O)[C@H](C)C[C@H](C)/C=C/C=C/C=C/1C	112
COc1cc2ncnc(Nc3ccc(Oc4ccccc4)cc3)c2cc1OC	78
COc1ccc(OC)c2c(=S)c3ccccc3[nH]c12	106
CO[C@H]1[C@@H](OC)C[C@H](C)[C@@H](OC)C2=CC(=O)C=C(NC(=O)/C(C)=C/C=C/[C@H](OC)[C@@H](OC(N)=O)/C(C)=C/[C@@H]1C)C2=O	84
Cc1ccc(NC2=CC(=O)c3sc(C)nc3C2=O)cc1	78
O=C1NC(=O)/C(=C\c2ccc3nccnc3c2)S1	83
O=C1c2ccccc2-[n+]2ccc3c([nH]c4ccccc43)c21	116
COc1ccc(CNc2nc(N(CCO)CCO)nc3c2ncn3C(C)C)cc1	59
CN(C)c1ccc(/C=C2\C(=O)Nc3ccccc32)cc1	34
Oc1ccc(Nc2nc(-c3ccc(Cl)cc3)cs2)cc1	103
CC(C)n1cnc2c(NCc3ccccc3)nc(NCCCO)nc21	82

SMILES	residual activity [%]
N#Cc1cnc2cnc(NCc3cccnc3)cc2c1Nc1ccc(F)c(Cl)c1	1
CC#CC(=O)Nc1cc2c(Nc3ccc(F)c(Cl)c3)ncnc2cn1	101
Cn1cc(/C=C2\C(=O)Nc3ccc(S(N)(=O)=O)cc32)c2ccccc21	6
NC(=O)c1ccc2[nH]c(-c3ccc(Oc4ccc(Cl)cc4)cc3)nc2c1	67
COc1ccc(C(=O)Nc2sc3c(c2C(N)=O)CCCC3)cc1OC	103
N#CCCc1ccc2c(c1)-c1[nH]c3ccc([N+](=O)[O-])cc3c1CC(=O)N2	24
Cn1cnc2cc3c(Nc4cccc(Br)c4)ncnc3cc21	92
N#C/C(=C(\N)Sc1ccc(N)cc1)c1ccccc1C(F)(F)F	42
Nc1ccc2ncnc(NCCc3ccc(Oc4ccccc4)cc3)c2c1	41
O=c1cc(-c2cccc3c2Sc2ccccc2S3)oc(N2CCOCC2)c1	94
Cc1cc2ncc(-c3ccccc3)nc2cc1C	86
O=C(Nc1cccc(Nc2cc(Nc3cccc(C(F)(F)F)c3)ncn2)c1)C1CC1	79
O=C1NC(=O)c2c1c1c3ccccc3[nH]c1c1[nH]c3cc(Br)ccc3c21	49
O=C(Nc1cccc(Nc2nccc(Nc3cccc(C(F)(F)F)c3)n2)c1)C1CC1	36
Oc1ccc(-c2nc(-c3ccc(F)cc3)c(-c3ccncc3)[nH]2)cc1	83
CC[n+]1c(/C=C/N(C)c2ccccc2)n(-c2ccccc2)c2ccc(-c3nc4ccccc4s3)cc21	84
O=C1NC(=O)c2cc(Nc3ccc(F)cc3)c(Nc3ccc(F)cc3)cc21	91
